The values below come from PubChem BioAssay.

Active and inactive are the calls of the source.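 How the source made its calls, unless noted: active means fluorescence slope higher than the sample average by over 3 SD (cut at about -0.22 in these data, passing the limit was not always enough); inactive means the rest.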

The nature of test [1]: inhibitors of TNFa-induced NFkB p65 translocation, primary screen, imaging, HUVEC, MLSMR starter and 10KST1 sets (AID 438;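 active means inhibition above 20% together with a positive visual image hit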;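 further: compound added about 3h40 before a 20 min TNFalpha stimulation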;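 on inhibition: signal is the nuclear over cytoplasmic p65 intensity ratio per well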). Conditions: HUVEC TNFa-induced p65 nuclear translocation; cell count: measured here: nuclei count (cytotoxicity indicator), at 2.08 µM; inhibition: at 2 µM, stronger effect = higher value, 0% TNFa-plus-vehicle, 100% no-TNFa wells.
A short description of test [2]: inhibitors of mutant huntingtin aggregation, primary screen, imaging, exon1htt(103Q)mCFP cells, high-content imaging (AID 483;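 active means visual image review flags a hit and inhibition of aggregation exceeds 20%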;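 further: compound exposure lasted 3 days before fixation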;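 on nuclei count: percent of the per-plate median nuclei count of sample wells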). Conditions: exon1htt(103Q)mCFP cell line, aggregate imaging, at 2 µM; inhibition of aggregation: stronger effect = higher value; nuclei count: measured here: cell count, toxicity.
Test [3] is described as follows: inhibitors of E-selectin induction by TNFa, primary screen, imaging, HUVEC, immunofluorescence, MLSMR starter and 10KST1 sets (AID 487;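 active means visually confirmed hit in the image check and inhibition above 20%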;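 on inhibition: signal is fraction of cell area covered by stained E-selectin grains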;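 on nuclei count: 100% = median nuclei count of all wells on the same plate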). Conditions: HUVEC TNFalpha-induced E-selectin immunofluorescence imaging, at 2 µM; inhibition: stronger effect = higher value; nuclei count: measured here: cell number, toxicity.
The target of test [4] is Voltage-gated potassium channel subunit beta-2 (Rattus norvegicus) (UniProt P62483). Kind of test: KvBeta enzyme negative modulators, primary screen, biochemical, NADPH fluorescence (AID 622).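 Further: slope of raw intensity against log time taken from 70 to 1610 s.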 Conditions: recombinant KvBeta, 4-cyanobenzaldehyde reduction, at 10 µM, stronger effect = higher value.
Chain of Voltage-gated potassium channel subunit beta-2 (Rattus norvegicus) (P62483 whole entry, looked up): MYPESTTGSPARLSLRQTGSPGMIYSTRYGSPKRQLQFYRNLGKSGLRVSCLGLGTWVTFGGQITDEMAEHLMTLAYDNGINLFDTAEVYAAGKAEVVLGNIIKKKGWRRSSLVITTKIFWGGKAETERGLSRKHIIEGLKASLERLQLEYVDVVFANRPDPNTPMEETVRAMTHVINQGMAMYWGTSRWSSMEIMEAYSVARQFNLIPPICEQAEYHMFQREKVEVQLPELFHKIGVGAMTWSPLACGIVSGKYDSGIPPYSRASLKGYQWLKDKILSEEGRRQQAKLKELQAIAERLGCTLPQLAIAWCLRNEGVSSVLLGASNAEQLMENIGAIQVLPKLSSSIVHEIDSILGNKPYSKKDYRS
For test [5] the target is unchanged. Kind of test: KvBeta positive modulators, primary screen, biochemical, NADPH fluorescence (AID 623;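 active means NADPH fluorescence slope more negative than the mean of all samples by about 3 SD, 99.7% confidence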;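 further: fluorescence intensity change per second fitted from 20 to 320 s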). The conditions noted are these: Recombinant KvBeta, NADPH fluorescence decrease slope, 10 min; at 10 µM; stronger effect = lower value.
In test [6] the target is Alpha-2C adrenergic receptor (Homo sapiens) (UniProt P18825). Kind of test: modulators of alpha2C/GIRK thallium flux, primary screen, cell-based, HEK293 alpha2C/GIRK1/2 (AID 624;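 active means fluorescence slope after compound addition differing from the mean of all screened samples at 99.7% confidence, in either direction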;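 further: slope of fluorescence ratio to pre-addition baseline per second over 15 to 24 s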). The conditions noted are these: thallium flux BTC fluorescence, at 10 µM, actives lie on both sides.
Chain of Alpha-2C adrenergic receptor (Homo sapiens) (P18825 whole entry, looked up): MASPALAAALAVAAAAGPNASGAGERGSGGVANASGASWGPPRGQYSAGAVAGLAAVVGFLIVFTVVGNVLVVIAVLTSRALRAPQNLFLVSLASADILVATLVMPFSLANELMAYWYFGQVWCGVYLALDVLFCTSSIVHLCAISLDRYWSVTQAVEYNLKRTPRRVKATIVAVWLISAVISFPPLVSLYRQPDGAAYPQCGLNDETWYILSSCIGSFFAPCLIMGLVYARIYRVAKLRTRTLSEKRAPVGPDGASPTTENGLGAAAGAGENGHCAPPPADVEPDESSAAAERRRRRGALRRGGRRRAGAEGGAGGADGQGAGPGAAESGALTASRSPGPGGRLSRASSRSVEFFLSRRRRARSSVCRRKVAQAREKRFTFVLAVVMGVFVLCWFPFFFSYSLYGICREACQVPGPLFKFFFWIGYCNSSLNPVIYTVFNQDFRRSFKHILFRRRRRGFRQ
Test [7] can be described thus: inhibitors of Sendai virus-induced IRF3 signaling, primary screen, TLR/RLR signaling modifier project, cell-based, Sendai virus stimulus, luciferase, 10K MLSCN set (AID 602276;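 active means inhibition at or above 50% at 10 µM; inactive means inhibition below 50%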;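 further: firefly luciferase from ISG56 promoter only with Renilla not read in this screen; 0% = Sendai virus plus DMSO and 100% = medium plus DMSO without virus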). The conditions noted are these: HEK293 RL24 IRF3 luciferase reporter, at 10 µM, stronger effect = higher value. A general note: Reporter assays use an easily measured gene product as a stand-in for the process of interest.

Test [8] can be described thus: inhibitors of poly I:C-induced TLR3 signaling, primary screen, cell-based, poly I:C stimulus, luciferase, 10K MLSCN set (AID 602277;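 active means inhibition of the reporter signal at or above 50%; inactive means inhibition below 50%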). Conditions: HEK293-TLR3 RL24 IRF3 luciferase reporter, at 10 µM, stronger effect = higher value.

In the case of `Cc1cccc(NC(=O)c2ccccc2O)c1C`, in test [1], the cell count was determined as 497. Besides, the inhibition (commonly the drop in the measured response relative to a control, in per cent) in test [1] is 4.9% (inactive); in test [3], -5.3% (inactive); in test [7] it was -45.5% (inactive); in test [8], -93.4% (inactive). Further, the inhibition of aggregation in test [2] is -10% (inactive). Further, the nuclei count in test [2] worked out at 98.2%; in test [3] it was 122%. Also, in test [4], the fluorescence slope was -0.482 (inactive). Also, the NADPH fluorescence slope in test [5] was -2.8e-05 (inactive). The slope in test [6] was 0.00603 (inactive).
For the molecule `COc1ccc(-c2cc(C(F)(F)F)n3ncc(C(=O)NCC4CCCO4)c3n2)cc1` (centres undefined), the cell count in test [1] was 669. Further, the inhibition in test [1] was 6.7% (inactive); in test [3], 57.7% (inactive); in test [7] it was 13.6% (inactive); in test [8], 25.3% (inactive). Further, the inhibition of aggregation in test [2] is -1% (inactive). Also, the nuclei count came to 67.5% in test [2] and 95.2% in test [3]. Besides, the fluorescence slope in test [4] was -0.00373 (active). The NADPH fluorescence slope in test [5] was 2e-06 (inactive). The slope in test [6] is 0.00552 (inactive).
Consider `c1ccc(Cn2nnnc2C(c2cccs2)N2CCSCC2)cc1` (centres undefined), for which the cell count in test [1] was 482. Moreover, the inhibition in test [1] was -10.4% (inactive); in test [3], -56.7% (inactive); in test [7], -6.43% (inactive); in test [8], 14.3% (inactive). Further, in test [2], the inhibition of aggregation is -0.3% (inactive). Besides, the nuclei count in test [2] was 110%; in test [3] it was 95.9%. Besides, in test [4], the fluorescence slope was -0.514 (inactive). Moreover, the NADPH fluorescence slope in test [5] is -6.4e-05 (inactive). Besides, the slope in test [6] was 0.00524 (inactive).
On to `CCOc1ccc(NCc2nnc(SCC(=O)Nc3cc(C)on3)n2-c2ccccc2OC)cc1`, for which, in test [1], the cell count was 325. For the same molecule, the inhibition in test [1] is -9.3% (inactive); in test [3], 41.6% (inactive); in test [7], 20.4% (inactive); in test [8] it was 30.4% (inactive). For the same molecule, in test [2], the inhibition of aggregation was -6.4% (inactive). Further, the nuclei count in test [2] worked out at 101%; in test [3] it was 107%. Also, in test [4], the fluorescence slope was -0.452 (inactive). The NADPH fluorescence slope in test [5] is -2.8e-05 (inactive). Besides, in test [6], the slope is 0.00835 (inactive).
`O=S(=O)(NCC1CCCO1)c1cc(Cl)ccc1Br` (centres undefined): in test [1], the cell count came to 426. Besides, the inhibition was -0.2% (inactive) in test [1], -4.9% (inactive) in test [3], -13.6% (inactive) in test [7] and -30.7% (inactive) in test [8]. The inhibition of aggregation in test [2] was 7.4% (inactive). Besides, the values for the nuclei count in test [2] and in test [3] were 108% and 117%, respectively. Moreover, the fluorescence slope in test [4] is -0.506 (inactive). In test [5], the NADPH fluorescence slope is 7.7e-05 (inactive). The slope in test [6] was 0.00336 (inactive).
`CC1CN(c2nc3ccccc3nc2C(C#N)C(=O)NCc2ccc3c(c2)OCO3)CC(C)O1` (centres undefined): the cell count in test [1] was determined as 340. Further, the inhibition in test [1] was 4.7% (inactive); in test [3], -24.9% (inactive); in test [7], 18.7% (inactive); in test [8], 14.5% (inactive). Also, in test [2], the inhibition of aggregation was 11.1% (inactive). The nuclei count was found to be 83.9% in test [2] and 81.7% in test [3]. The fluorescence slope in test [4] is -0.347 (inactive). The NADPH fluorescence slope in test [5] was -5.3e-05 (inactive). Besides, the slope in test [6] was 0.00757 (inactive).
For the molecule `O=C(C1CCCN(S(=O)(=O)c2cnc[nH]2)C1)N1CC(=O)N(CCc2ccccc2)C(=O)C1` (centres undefined), the cell count in test [1] worked out at 545. Also, the inhibition in test [1] is 3.4% (inactive); in test [3], -124% (inactive); in test [7], 9.42% (inactive); in test [8], 20.7% (inactive). Also, in test [2], the inhibition of aggregation was -13.8% (inactive). In addition, the nuclei count in test [2] worked out at 109%; in test [3], 147%. The fluorescence slope in test [4] is -0.573 (inactive). Moreover, the NADPH fluorescence slope in test [5] is 8.9e-06 (inactive). Also, in test [6], the slope is 0.0066 (inactive).
For the molecule `O=C(Nc1sc2c(c1C(=O)NCc1ccco1)CCCC2)c1ccc2c(c1)OCO2`, in test [1], the cell count was 563. The inhibition in test [1] was -10.1% (inactive); in test [3], -56% (inactive); in test [7] it was -29.8% (inactive); in test [8], -179% (inactive). Also, in test [2], the inhibition of aggregation is 2.5% (inactive). Moreover, the nuclei count was found to be 103% in test [2] and 117% in test [3]. Moreover, the fluorescence slope in test [4] was -0.517 (inactive). Besides, the NADPH fluorescence slope in test [5] is 3.8e-06 (inactive). Further, in test [6], the slope was 0.00669 (inactive).
Regarding `COc1cccc(-c2cc(C(F)(F)F)nc(NCc3ccco3)n2)c1`, in test [1], the cell count came out at 449. Besides, the inhibition in test [1] was 1.7% (inactive); in test [3] it was -25.2% (inactive); in test [7], -7.28% (inactive); in test [8] it was 19.1% (inactive). The inhibition of aggregation in test [2] is 28.6% (inactive). The nuclei count came to 97.3% in test [2] and 94.3% in test [3]. In addition, the fluorescence slope in test [4] was -0.469 (inactive). Also, the NADPH fluorescence slope in test [5] was -5.6e-06 (inactive). Also, the slope in test [6] is 0.00562 (inactive).
